PubChem BioAssay
Several values for one entry are separate records, joined by “and”; a condition that tells them apart may be missing. Equal entries are not always repeated. Inconclusive results are not listed. Some structures have more than one record in an assay (separate samples or runs), and their calls can disagree. The list shows a part of the results. Activity calls are given as the source filed them. Rule as the data show it, unless noted: active = binding response below about 74% or above about 130%; inactive = in between.

Tests used:
[1] = interference with biotin-avidin bead interaction – biochemical, flow cytometry, bead-based, counter-screen for RGS protein interaction modulators (AID 1783;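 active = inhibition above 50%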;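 also: median green fluorescence of gated singlet beads compared with DMSO control wells; 0% = DMSO wells and 100% = complete loss of bead fluorescence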); details: streptavidin beads, fluorescein-biotin binding; at 10 µM, stronger effect = higher value
[2] = biological target: Guanine nucleotide-binding protein G(o) subunit alpha (Homo sapiens) (UniProt P09471); experiment: retest of RGS8-Galphao interaction hits – biochemical, multiplexed bead flow cytometry, single concentration, confirmation (AID 1836; in the data active = binding response below about 72% or above about 130%; inactive = in between;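 also: Galphao activated as GDP AlF4 complex before binding bead RGS8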); details: bead-based flow cytometry RGS8-Galphao binding, fluorescence; at 10 µM; actives lie on both sides
Guanine nucleotide-binding protein G(o) subunit alpha (Homo sapiens), sequence (P09471 whole entry, looked up): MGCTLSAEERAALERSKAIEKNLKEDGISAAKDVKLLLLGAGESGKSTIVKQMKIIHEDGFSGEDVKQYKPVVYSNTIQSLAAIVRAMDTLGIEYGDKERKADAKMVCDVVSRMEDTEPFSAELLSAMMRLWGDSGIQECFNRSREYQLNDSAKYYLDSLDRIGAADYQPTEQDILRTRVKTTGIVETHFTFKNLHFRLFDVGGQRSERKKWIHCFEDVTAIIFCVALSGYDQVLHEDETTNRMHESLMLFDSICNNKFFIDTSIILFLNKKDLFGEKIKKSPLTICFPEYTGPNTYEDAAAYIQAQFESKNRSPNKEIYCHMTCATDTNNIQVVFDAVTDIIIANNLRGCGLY

[3] = biological target: Guanine nucleotide-binding protein G(o) subunit alpha (Homo sapiens) (UniProt P09471); experiment: retest of RGS7-Galphao interaction hits – biochemical, multiplexed bead flow cytometry, single concentration, confirmation (AID 1837; in the data active = response below about 75% or above about 130%; inactive = in between;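 also: fluorescent Galphao activated with GDP and aluminum fluoride binding bead-coupled RGS7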); details: bead-based flow cytometry RGS7-Galphao binding; at 10 µM; actives lie on both sides
[4] = biological target: Regulator of G-protein signaling 16 (Homo sapiens) + Guanine nucleotide-binding protein G(o) subunit alpha (Homo sapiens) (UniProt O15492+P09471); experiment: RGS16 and Galphao interaction regulators – biochemical, single concentration, multiplexed bead flow cytometry, confirmation (AID 1838; in the data active = response below about 74% or above about 130%; inactive = in between;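 also: Galphao activated as the GDP aluminium fluoride complex binding bead-coupled RGS16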); details: bead-based flow cytometry, at 10 µM, actives lie on both sides
Regulator of G-protein signaling 16 (Homo sapiens) + Guanine nucleotide-binding protein G(o) subunit alpha (Homo sapiens), sequence (O15492 whole entry, looked up): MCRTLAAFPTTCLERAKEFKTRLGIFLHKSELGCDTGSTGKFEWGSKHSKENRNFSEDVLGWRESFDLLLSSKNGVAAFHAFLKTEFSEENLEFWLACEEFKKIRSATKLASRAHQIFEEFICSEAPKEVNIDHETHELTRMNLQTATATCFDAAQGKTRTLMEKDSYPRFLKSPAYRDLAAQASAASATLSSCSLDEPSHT
Regulator of G-protein signaling 16 (Homo sapiens) + Guanine nucleotide-binding protein G(o) subunit alpha (Homo sapiens), sequence (P09471 whole entry, looked up): as the sequence (P09471 whole entry, looked up) above

[5] = biological target: Guanine nucleotide-binding protein G(o) subunit alpha (Homo sapiens) (UniProt P09471); experiment: RGS4 and Galphao interaction regulators – biochemical, single concentration, multiplexed bead flow cytometry, confirmation (AID 1840); details: at 10 µM, actives lie on both sides
[6] = biological target: Guanine nucleotide-binding protein G(o) subunit alpha (Homo sapiens) + Regulator of G-protein signaling 19 (Homo sapiens) (UniProt P09471+P49795); experiment: RGS19 interaction with Gαo, hit retest – biochemical, single point, multiplexed bead flow cytometry, confirmation (AID 1841; in the data active = response below about 50% or above about 160%; inactive = in between;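 also: 100% = no compound control and 0% = blank background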); details: bead-based flow cytometry RGS19-Galphao binding; at 10 µM; actives lie on both sides
Guanine nucleotide-binding protein G(o) subunit alpha (Homo sapiens) + Regulator of G-protein signaling 19 (Homo sapiens), sequence (P09471 whole entry, looked up): as above
Guanine nucleotide-binding protein G(o) subunit alpha (Homo sapiens) + Regulator of G-protein signaling 19 (Homo sapiens), sequence (P49795 whole entry, looked up): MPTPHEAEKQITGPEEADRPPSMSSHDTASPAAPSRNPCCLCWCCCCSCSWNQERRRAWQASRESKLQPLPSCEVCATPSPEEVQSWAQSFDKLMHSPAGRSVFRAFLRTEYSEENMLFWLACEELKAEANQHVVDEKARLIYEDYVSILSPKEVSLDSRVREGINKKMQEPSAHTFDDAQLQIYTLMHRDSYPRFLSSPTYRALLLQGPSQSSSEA

[7] = rapamycin-like changes in RPL19A-GFP expression – cell-based, S. cerevisiae, multiplex flow cytometry, primary screen (AID 1862; in the data active = percent of DMSO control GFP below about 86%;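 also: lower values mimic rapamycin by blocking the RPL19A rise seen in DMSO cells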); details: S. cerevisiae RPL19A-GFP strain, flow cytometry fluorescence, 3 h; at 10 µM; stronger effect = lower value
[8] = TOR pathway GLN3 branch reporter MEP2-GFP changes – S. cerevisiae, multiplex flow cytometry, primary screen (AID 1867;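 active = GFP response, as percent of the DMSO control, above the screen-wide mean plus 3 SD, about 139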;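 also: median GFP channel fluorescence of barcode-gated MEP2-GFP cells measured by flow cytometry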); details: S. cerevisiae MEP2-GFP strain, 3 h, at 10 µM, stronger effect = higher value, 100% means same as DMSO wells
[9] = TOR pathway RTG branch CIT2 reporter changes – S. cerevisiae, GFP fusion, multiplex flow cytometry, primary screen (AID 1870;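 active = percent response above a set limit, the screen-wide mean plus 3 SD, cut at about 130% in these data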;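 also: barcoded CIT2-GFP strain pooled with four other GFP strains with rapamycin as positive control; median GFP fluorescence per well over plate mean of DMSO wells so 100% = DMSO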); details: S. cerevisiae CIT2-GFP expression, 3 h, at 10 µM, stronger effect = higher value
[10] = TOR pathway LAP4-GFP level changes – S. cerevisiae, multiplex flow cytometry, primary screen (AID 1873;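 active = GFP signal, as percent of the solvent control, above the screen mean plus 3 SD, about 149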); details: S. cerevisiae LAP4-GFP expression, 3 h, at 10 µM, stronger effect = higher value
[11] = yeast AGP1-GFP level changes, GLN3 branch – cell-based, multiplex flow cytometry, S. cerevisiae, primary screen (AID 1887;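 active = GFP signal above the screen-wide mean plus 3 SD, that is over about 124.5% of the solvent control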;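 also: AGP1-GFP fusion strain of S. cerevisiae within a five-strain barcoded multiplex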); details: 3 h, at 10 µM, stronger effect = higher value
[12] = hit retest on RPL19A-GFP reporter strain – cell-based, S. cerevisiae, flow cytometry, cherry picks, mother/daughter gates, confirmation (AID 2270;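 active = GFP response below 50% of the DMSO control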); details: 3 h, at 10 µM, stronger effect = lower value, 100 = same GFP as DMSO wells
[13] = yeast TOR pathway reporter LAP4-GFP change – cell-based, cherry picks, flow cytometry, mother/daughter gates, confirmation (AID 2271;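 active = GFP response above 150% of the DMSO control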;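 also: ratio of sample to DMSO plate mean so 100% equals DMSO level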); details: S. cerevisiae LAP4-GFP strain, 3 h, at 10 µM, stronger effect = higher value, 100 means same as DMSO control
[14] = TOR pathway reporter MEP2-GFP, retest of hits – S. cerevisiae, flow cytometry GFP, cherry picks, confirmation (AID 2272;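 active = GFP response above 150% of the DMSO control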;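 also: ratio of well signal to plate DMSO mean so 100% equals DMSO level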); details: S. cerevisiae MEP2-GFP strain, 3 h, at 10 µM, stronger effect = higher value
[15] = TOR pathway CIT2 reporter hit retest – S. cerevisiae, GFP fusion, cherry picks, mother/daughter gates, confirmation (AID 2274;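 active = GFP response above 150% of the DMSO level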); details: S. cerevisiae CIT2-GFP strain, flow cytometry, 3 h, at 10 µM, stronger effect = higher value
[16] = reduced mouse 2C T cell binding to pMHC/ICAM-1 vesicles – MLPCN validation set, flow cytometry, LFA-1/ICAM-1 modulator project, pilot screen (AID 2523;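 active = response below a set limit, under 55% cells CD8-positive and vesicle-bound, and CD8 cells' 90th-percentile brightness under 279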;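 as to vesicle binding response: mean PE anti-B7-1 fluorescence of CD8+ cells relative to row control; 100% = QL9-loaded vesicles with DMSO vehicle in the same plate row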); details: 2C mouse CD8+ T cells, at 7 µM, stronger effect = lower value; double positive events: measured here: CD8+/vesicle+ event percentage
[17] = biological target: Regulator of G-protein signaling 16 (Homo sapiens) (UniProt O15492); experiment: small molecules altering RGS protein interactions with GNAO1 – biochemical, multiplexed beads, flow cytometry, RGS4/7/8/16/19, primary screen (AID 1504); details: multiplexed bead flow cytometry, measured here: RGS16 interaction, at 10 µM;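 also: fluorescently labeled Galpha-o bound to GDP with aluminium fluoride binding biotinylated RGS beads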
[18] = biological target: Regulator of G-protein signaling 19 (Homo sapiens) (UniProt P49795); experiment: as above; details: multiplexed bead flow cytometry, measured here: RGS19 interaction, at 10 µM
[19] = biological target: Regulator of G-protein signaling 7 (Homo sapiens) (UniProt P49802); experiment: as above; details: multiplexed bead flow cytometry, measured here: RGS7 interaction, at 10 µM
[20] = biological target: Regulator of G-protein signaling 8 (Homo sapiens) (UniProt P57771); experiment: as above; details: multiplexed bead flow cytometry, measured here: RGS8 interaction, at 10 µM
[21] = measured here: daughter cell gate
[22] = measured here: mother cell gate
[23] = measured here: daughter cell gate response
[24] = measured here: mother cell gate response

## COc1ccccc1CCNC(=O)CSc1nnc2ccc(-c3cccnc3)nn12
[1]
  inhibition: -0.7% (inactive)
[2]
  binding response (% of control): 100% (inactive)
[3]
  response (percent of control binding): 103% (inactive)
[4]
  response (% of control binding): 101% (inactive)
[5]
  binding response (% of control): 101% (inactive)
[6]
  response (percent of control binding): 107% (inactive)

## c1ccc2c(c1)CCOC2CNCCCN1CCCCC1 (configuration not stated)
[7]
  percent of DMSO control GFP: 92% (inactive)
[8]
  GFP response vs DMSO: 142% (active)
[9]
  percent response of DMSO control: 126% (active)
[10]
  GFP response vs DMSO: 98% (inactive)
[11]
  GFP response, % of DMSO: 113% (inactive)
[12]
  GFP response vs DMSO: 101% (inactive)
[12]; [21]
  GFP response vs DMSO: 101%
[12]; [22]
  GFP response vs DMSO: 102%
[13]
  GFP response relative to DMSO: 92.6% (inactive)
[13]; [23]
  GFP response relative to DMSO: 97.2%
[13]; [24]
  GFP response relative to DMSO: 94.2%
[14]
  GFP response vs DMSO: 100% (inactive)
[15]
  GFP response, % of DMSO: 108% (inactive)
[15]; [21]
  GFP response, % of DMSO: 105%
[15]; [22]
  GFP response, % of DMSO: 113%
[16]
  double positive events: 52.2%
  vesicle binding response: 279% (inactive)

## COc1ccccc1NC(=O)CCCc1c[nH]c2ccccc12
[17]
  RGS16–Galpha-o binding response: 109%
[18]
  RGS19–Galpha-o binding response: 78.4%
[19]
  RGS7–Galpha-o binding response: 312%
[20]
  RGS8–Galpha-o binding response: 85%
[1]
  inhibition: 2.9% (inactive)
[2]
  binding response (% of control): 95.7% (inactive)
[3]
  response (percent of control binding): 89.4% (inactive)
[4]
  response (% of control binding): 97.2% (inactive)
[5]
  binding response (% of control): 92.5% (inactive)
[6]
  response (percent of control binding): 92.9% (inactive)

## CC(=O)Nc1ccc(S(=O)(=O)c2ccc(N)cc2)cc1
[7]
  percent of DMSO control GFP: 97.9% (inactive)
[8]
  GFP response vs DMSO: 126% (inactive)
[9]
  percent response of DMSO control: 136% (active)
[10]
  GFP response vs DMSO: 77.6% (inactive)
[11]
  GFP response, % of DMSO: 85.4% (inactive)
[12]
  GFP response vs DMSO: 103% (inactive)
[12]; [21]
  GFP response vs DMSO: 101%
[12]; [22]
  GFP response vs DMSO: 104%
[13]
  GFP response relative to DMSO: 105% (inactive)
[13]; [23]
  GFP response relative to DMSO: 103%
[13]; [24]
  GFP response relative to DMSO: 106%
[14]
  GFP response vs DMSO: 102% (inactive)
[15]
  GFP response, % of DMSO: 102% (inactive)
[15]; [21]
  GFP response, % of DMSO: 101%
[15]; [22]
  GFP response, % of DMSO: 102%
[16]
  double positive events: 62.6%
  vesicle binding response: 203% (inactive)

## CCCCOC(=O)Cn1c(=N)n(CCN(CC)CC)c2ccccc21
[17]
  RGS16–Galpha-o binding response: 0%
[18]
  RGS19–Galpha-o binding response: -255%
[19]
  RGS7–Galpha-o binding response: 165%
[20]
  RGS8–Galpha-o binding response: 127%
[1]
  inhibition: -1.7% (inactive)
[2]
  binding response (% of control): 101% (inactive)
[3]
  response (percent of control binding): 95.7% (inactive)
[4]
  response (% of control binding): 101% (inactive)
[5]
  binding response (% of control): 97.5% (inactive)
[6]
  response (percent of control binding): 101% (inactive)

## Cc1cccc(S(=O)(=O)CC(=O)Nc2nc(-c3ccccc3)cs2)c1
[17]
  RGS16–Galpha-o binding response: 239%
[18]
  RGS19–Galpha-o binding response: 101%
[19]
  RGS7–Galpha-o binding response: 130%
[20]
  RGS8–Galpha-o binding response: 118%
[1]
  inhibition: 1.7% (inactive)
[2]
  binding response (% of control): 101% (inactive)
[3]
  response (percent of control binding): 106% (inactive)
[4]
  response (% of control binding): 98.5% (inactive)
[5]
  binding response (% of control): 103% (inactive)
[6]
  response (percent of control binding): 105% (inactive)

## C[n+]1ccccc1/C=N/O
[7]
  percent of DMSO control GFP: 99.2% (inactive) and 98.9% (inactive)
[8]
  GFP response vs DMSO: 143% (active) and 101% (inactive)
[9]
  percent response of DMSO control: 101% (inactive) and 95.5% (inactive)
[10]
  GFP response vs DMSO: 90.2% (inactive) and 97% (inactive)
[11]
  GFP response, % of DMSO: 98.2% (inactive) and 98.3% (inactive)
[12]
  GFP response vs DMSO: 99% (inactive)
[12]; [21]
  GFP response vs DMSO: 99.5%
[12]; [22]
  GFP response vs DMSO: 99.6%
[13]
  GFP response relative to DMSO: 98.7% (inactive)
[13]; [23]
  GFP response relative to DMSO: 100%
[13]; [24]
  GFP response relative to DMSO: 101%
[14]
  GFP response vs DMSO: 100% (inactive)
[15]
  GFP response, % of DMSO: 111% (inactive)
[15]; [21]
  GFP response, % of DMSO: 108%
[15]; [22]
  GFP response, % of DMSO: 112%
[16]
  double positive events: 60.5% and 64%
  vesicle binding response: 142% (inactive) and 180% (inactive)
